HPGD block = qHTS Assay for Inhibitors of HPGD (15-Hydroxyprostaglandin Dehydrogenase); 15-hydroxyprostaglandin dehydrogenase [NAD(+)] (Homo sapiens), P15428; purified HPGD, NADH fluorescence kinetic, PGE2 substrate; Potency, µM, for inactives: at the top dose activity change, negative = inhibition, actives largely listed as inhibitors; hit rate 4.3% among 150,000; further: on the % scale 0 is the no-effect control and ±100 the full control effect
Target sequence (P15428 whole entry, looked up): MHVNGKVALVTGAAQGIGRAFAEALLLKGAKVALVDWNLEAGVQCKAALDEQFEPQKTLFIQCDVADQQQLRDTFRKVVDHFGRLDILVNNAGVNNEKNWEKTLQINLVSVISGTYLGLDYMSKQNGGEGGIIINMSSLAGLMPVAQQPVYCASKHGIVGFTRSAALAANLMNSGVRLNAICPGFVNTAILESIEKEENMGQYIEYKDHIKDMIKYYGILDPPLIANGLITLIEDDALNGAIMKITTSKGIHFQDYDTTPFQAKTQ
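20 nM HPGD preincubated 15 min at room temperature with compound in 50 mM Tris-HCl pH 8, 0.01% Tween 20. Started with 1 mM NAD+ and 30 uM prostaglandin E2; NADH fluorescence (360/450 nm) read 5 times over 30-s intervals, last minus first.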
LMNA splice mod = qHTS Assay for Modulators of Lamin A Splicing. HeLa LMNA splicing GFP/RFP minigene ratio, 48 h. Potency, µM (series often up to 46.1 µM), inactives show top-dose ratio change, negative = inhibition, actives largely listed as inhibitors. hit rate 0.01% among 200,000. AID 1487, 2009; active means well fitted inhibition curve with a large enough effect in the signal ratio, with a control signal flat, not every such curve was filed as active; inconclusive means small, poorly fitted or top-dose-only effect, or effect the other way, or a change in a side signal; the % refers to the signal ratio; further: on the % scale 0 is the no-effect control and ±100 the full control effect
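S3 HeLa cells stably expressing lamin A-EGFP splicing minigene plus DsRed2, 600 cells/well, 48 h compound exposure at 37C. Laser-scanning cytometry; analysed as GFP (500-530 nm)/RFP (575-640 nm) total intensity ratio; 0.5% DMSO vehicle.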
KDM4E inh = qHTS Assay for Inhibitors of Human Jumonji Domain Containing 2E (JMJD2E); Lysine-specific demethylase 4E (Homo sapiens), B2RXH2; JMJD2E catalytic domain, FDH-coupled NADH fluorescence (FDH is formaldehyde dehydrogenase); Potency, µM (titrated, usually from 57.1 µM), inactives show top-dose activity change, negative = inhibition, actives largely listed as inhibitors; hit rate 1.6% among 230,000; AID 2147, 2009;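 further: 0% = wells with enzyme and -100% = buffer wells without enzyme; nearly all actives have a fitted effect of over 50% in size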
Target sequence (B2RXH2 1-337 limits assumed): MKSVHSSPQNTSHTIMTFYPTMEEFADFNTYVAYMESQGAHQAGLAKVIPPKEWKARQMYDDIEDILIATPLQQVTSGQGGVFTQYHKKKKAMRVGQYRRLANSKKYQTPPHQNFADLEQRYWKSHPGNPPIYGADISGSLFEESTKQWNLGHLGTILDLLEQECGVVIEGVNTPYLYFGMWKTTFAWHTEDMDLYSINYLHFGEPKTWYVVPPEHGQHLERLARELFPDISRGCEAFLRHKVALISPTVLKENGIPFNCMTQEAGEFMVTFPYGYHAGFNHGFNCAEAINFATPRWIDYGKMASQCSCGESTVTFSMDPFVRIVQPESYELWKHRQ
ALDH1A1 inh = qHTS Assay for Inhibitors of Aldehyde Dehydrogenase 1 (ALDH1A1); hit rate 7.3% among 220,000; Potency, µM (titrated, usually from 75.3 µM), inactives show top-dose activity, negative = inhibition, most hits filed as inhibitors; AID 1030, 2008; Aldehyde dehydrogenase 1A1 (Homo sapiens), P00352; Purified ALDH1A1, NADH fluorescence, propionaldehyde substrate;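 further: plate controls were no enzyme wells and a reference inhibitor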
HTT aggregate = qHTS Multiplex Assay to Identify Dual Action Probes in a Cell Model of Huntington: Aggregate Formation (GFP). PC12 HttQ103-GFP aggregates, Acumen cytometry, 40 h. Potency, µM (series often up to 46.1 µM), inactives show at the top dose activity change, negative = inhibition, usual class: inhibitors. hit rate 1.1% among 220,000; active means well fitted curve in the direction sought with a large enough effect; inconclusive means small, poorly fitted or top-dose-only effect, or another doubt; inactive means no such curve, though single readings can be large; an effect the other way counts as inactive or inconclusive; further: on the % scale 0 is the no-effect control and ±100 the full control effect; nearly all actives have a fitted effect of over 60% in size
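Read-out: GFP aggregate count by laser scanning cytometer (488 nm excitation, 500-530 nm emission, 1–25 µm objects >6 SD above background). Cells: PC12, inducible HTTex1-Q103-GFP, 100 nM tebufenozide; compounds titrated.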
HTT ATP protect = qHTS Multiplex Assay to Identify Dual Action Probes in a Cell Model of Huntington: Cytoprotection (ATP). PC12 HTT-Q103 induced, cytoprotection, ATP luminescence, 40 h. Potency, µM (doses to about 56.4 µM), for the others: cytoprotection (ATP increase), hits mostly activators. hit rate 0.14% among 230,000. AID 1471, 2008; active means well fitted curve in the direction sought with a large enough effect; inconclusive means small, poorly fitted or top-dose-only effect, or another doubt; inactive means no such curve, though single readings can be large; an effect the other way counts as inactive or inconclusive; further: % of control where 0% means no effect; nearly all actives have a fitted effect of over 45% in size
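Compounds were screened for protection of PC12 cells against cell death after tebufenozide induction (100 nM final) of mutant Huntingtin exon 1 (Q103) fused to GFP.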
The depositor's hits bear a star; ? = inconclusive; . = no result shown; [ ] = another dose, or the depositor's remark. Compounds with a hit are over-represented: about 9.2% of the library has one in this group of screens. Unless noted, the call rests on the fitted dose curve; in most records, active means well fitted inhibition curve with a large enough effect (not every such curve was filed as active); inconclusive means small, poorly fitted or top-dose-only effect, or another doubt; inactive means no such curve, though single readings can be large or run the other way. Potency means the concentration at half of the fitted maximal effect.

SMILES | HPGD block | LMNA splice mod | KDM4E inh | ALDH1A1 inh | HTT aggregate | HTT ATP protect
CCOC(=O)c1cccc(NC(=O)N2CCC(CN3CCCCCC3)CC2)c1 | . | 16%[46 µM] | . | . | . | .
O=c1c(Cc2ccc(Cl)cc2)c(O)ccn1Cc1ccccc1 | -6% | ? | 1% | -7% | ? | -1%[10 µM]
O=C(Nc1ccc(F)cc1)C1CCN(c2nnnn2-c2ccccc2)CC1 | -8% | -6% | -6% | 14µM* | 18% | -21%[10 µM]
O=C(CSc1ccc(Cl)cc1)NN=C1CCCCCC1 | . | 26%[46 µM] | 28% | ? | 4% | -18%
Cc1ccc(S(=O)(=O)CC#CCOC(=O)c2ccc([N+](=O)[O-])cc2)cc1 | 13µM* | ? | 2% | 1.1µM* | 23% | -11%
Cc1ccc(C(C(=O)NC2CCCC2)N(C(=O)c2csnn2)C2CCCC2)o1 (stereo not drawn) | . | 7% | 7% | -15% | 10% | 11%
CNc1nc(-c2ccccn2)nnc1-c1ccccc1 | -10% | ? | ? | -2% | ? | -46%[10 µM]
CCOc1ccc(C(=O)N2CCCN(C(=O)c3ccc(OCC)cc3)CC2)cc1 | -9% | -8% | 5% | -14% | 6% | 1%[10 µM]
CN(C)c1ncc2nc(-c3ccc(F)cc3)c(=O)n(CCC#N)c2n1 | ? | . | . | ? | . | 7%
O=C1C=C(N2CCCCCC2)C2(CCCCC2)O1 | . | . | 9% | 8.9µM* | . | .
Cc1onc(-c2c(F)cccc2Cl)c1C(=O)O/N=C(\N)c1ccc([N+](=O)[O-])o1 | . | . | -8% | 7.9µM* | 4%[9.22 µM] | 7%[10 µM]
Cc1nc2cc3nc(C)sc3cc2s1 | 13µM* | -6% | -7% | 1.8µM* | 7% | -88%[0.074 µM]
CCc1ccc(NC(=O)CSc2nccn2C2CCCC2)cc1 | . | -3%[46 µM] | . | . | . | .
COc1ccc([C@@H]2C[C@H]3CN(c4ccccc4)C(=O)[C@]34CCCN24)c(OC)c1OC | . | -16%[46 µM] | -1% | -3% | -2%[9.22 µM] | 23%[10 µM]
O=c1c(-c2cc(O)c(O)c(O)c2)coc2cc(O)c(O)c(O)c12 | 7.1µM* | . | 2.8µM* | 25µM* | . | -64%
COCCCn1c(=O)/c(=C\c2ccccc2OC(F)F)s/c1=C(/C#N)C(N)=O | . | ? | ? | 2% | 4% | -25%
O=C(c1cncs1)N1CCCC(CNS(=O)(=O)c2cccs2)C1 (stereo not drawn) | . | 4%[46 µM] | 3% | ? | -4%[9.22 µM] | 14%[10 µM]
COc1ccccc1N1C(=O)CC(Sc2n[nH]c(-c3cccc(C)c3)n2)C1=O (stereo not drawn) | ? | 0% | 1% | 2µM* | ? | 6%[10 µM]
CCN1C(=O)[C@@H]2[C@H]3C(=CC[C@@H]2C1=O)C1(OCCCO1)[C@H]1O[C@@H]1[C@H]3O | . | . | . | 1.8µM* | . | -10%[10 µM]
CCn1c(CNc2ccc(F)cc2)nnc1SCC(=O)Nc1ccc(OC)cc1OC | . | 1% | 3% | 14µM* | 26% | -20%
S=c1[nH]ncn1/N=C/c1cccc(Oc2ccccc2)c1 | 10µM* | -3% | -9% | 18µM* | 33% | -6%
Cc1ccc(Cn2c(CNS(=O)(=O)c3ccc(C(C)(C)C)cc3)nc3cccnc32)cc1 | . | -23%[46 µM] | . | . | . | .
COc1ccc(/C=C2\CCn3c2nc2cc(C(=O)O)ccc2c3=O)cc1O | 14µM* | -1% | 4% | 22µM* | -6% | -19%[10 µM]
CCCC(C)NNC(=O)c1cc2ccccc2[nH]1 (stereo not drawn) | 13µM* | 16% | -10% | 13% | -2% | -12%
O=C(Nc1ccc(S(=O)(=O)N2CCCc3ccccc32)cc1)C1CCCO1 (stereo not drawn) | -20% | -17% | -4% | -8% | -4% | 3%
SMILES | HPGD block | LMNA splice mod | KDM4E inh | ALDH1A1 inh | HTT aggregate | HTT ATP protect
Oc1ccc(Cl)cc1-c1cc(-c2ccccc2)n[nH]1 | 16µM* | ? | -4% | 4% | -16% | -17%
CCc1ccccc1NC(=O)c1ccc(-n2c(C)ccc2C)cc1 | 16µM* | ? | 4% | -8% | 12% | -14%
O=C(CCNC(=O)c1ccccc1Cl)Nc1ccc2c(c1)OCO2 | -14% | -3% | -11% | -6% | -15% | -13%
COc1ccc2occ(C(=O)c3ccccc3)c2c1 | . | . | 1% | -12% | -11% | .
CCN(CC)c1ccc(C=Nc2ccccc2)c(O)c1 | -28% | -9% | ? | 3.5µM* | -14% | -4%[10 µM]
BrC(c1cccc2ccccc12)c1cccc2ccccc12 | -30% | . | . | ? | . | -7%[10 µM]
O=C(CC(Nc1cccc(Cl)c1Cl)C(=O)O)c1ccccc1 (stereo not drawn) | . | . | ? | 0.35µM* | 10%[9.22 µM] | 20%
CCc1nn2c(=O)cc(COC(=O)c3ccccc3NC(=O)COc3ccc(F)cc3)nc2s1 | . | 9%[46 µM] | . | . | . | .
CN1CCCC2(CCN(C(=O)c3cc(C(F)(F)F)cc(C(F)(F)F)c3)CC2)C1 | -9% | . | . | 11% | . | -11%
Cc1cccc(C)c1NC(=O)CSCC(=O)c1ccc(O)c(O)c1 | -25% | ? | 28µM* | 6% | ? | -44%
CC(=O)c1cccc(S(=O)(=O)NCC(c2ccco2)N2CCCCC2)c1 (stereo not drawn) | -17% | -2% | -2% | 11µM* | -18% | -40%
O=C(O)CCN1CC2([N+](=O)[O-])C=CC(=O)C([N+](=O)[O-])(C1)C2CC(=O)c1ccccc1 (stereo not drawn) | -25% | -2% | 5% | ? | 13% | .
N#Cc1cccc(-n2nnnc2-c2ccc3c(c2)OCO3)c1 | -10% | -1% | 0% | ? | 3% | 2%
CC(C)CCNc1nc2c(c(=O)n(Cc3cccc(F)c3)c(=O)n2C)n1C | ? | ? | 6% | 13µM* | 25µM* | -25%
CCNC(=S)N=Nc1c(O)n(Cc2ccc(Cl)cc2)c2ccccc12 | -22% | ? | 3% | 3.5µM* | -8% | 9%[10 µM]
COc1ccc(CCN2CC(C#N)=C3c4cc(OC)c(OC)cc4CCN3C2)cc1OC | 7.1µM* | -5% | ? | ? | ? | -59%
COc1cccc2cc(C(=O)N(Cc3ccccc3)CC3CCCO3)c(=O)oc12 (stereo not drawn) | -18% | -8% | -3% | -13% | -14% | -22%[10 µM]
CCCCCCCCCCCCCCC(C(=O)O)C(O)(CC(=O)OC)C(=O)O (stereo not drawn) | 16µM* | -19% | -7% | -2% | . | .
O=C(O)/C(=C\c1ccc(Cl)c([N+](=O)[O-])c1)c1ccc(S(=O)(=O)N2CCCCC2)s1 | . | -10%[46 µM] | -5% | 0.5µM* | 7% | -6%[10 µM]
